# Screens as filed in PubChem BioAssay.
# Shown are actives, neighbours in structure and some others; about 7% of the full set was active somewhere.
# rCAG RNA binder – molecules binding r(CAG) RNA repeats; r(CAG) RNA repeat, TO-PRO-1 dye displacement fluorescence; inhibition, % at 3 µM; 370,000 compounds, 1.3% hits; AID 651821;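 active = inhibition above the plate cutoff, the mean of all test compounds on that plate plus 3 SD, cut at about 35% in these data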;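 note: 0% = DMSO alone and 100% = 100 µM mitoxantrone as full dye displacement; higher means more dye released from RNA so lower well fluorescence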
# ADAM10 inh – ADAM10 inhibition, QFRET primary screen | O14672 | recombinant ADAM10, EDANS/DABCYL FRET peptide cleavage, 3 h | inhibition, % at 7 µM | 370,000 compounds, 0.62% hits | AID 720582;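 active = inhibition above a per-campaign cutoff equal to the mean of compounds falling between control-based bounds plus 3 SD, cut at about 20% in these data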;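 note: 0% = DMSO wells while the 100% control is not disclosed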
# KLK7 zymogen act – proKLK7 (human) activation, primary screen | purified proKLK7, EDANS-DABCYL substrate fluorescence; 100% is mature enzyme control, 0% vehicle | activation, % at 7 µM | 370,000 compounds, 0.9% hits;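 active = activation above the mean of all tested compounds plus 3 SD, computed per campaign excluding outliers beyond control limits, cut at about 13% in these data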
# GRIN3A LBD mod – NR3A (human) ligand-binding domain modulation. 340,000 compounds, 2.5% hits. NR3A LBD differential scanning fluorimetry, Tm shift; 0% = protein alone, 100% = glycine-bound protein. Tm shift relative to glycine control, % at 25 µM;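 active = melting temperature shift of at least 10% of the positive control shift, at one fixed dose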
# ADAM17 inh – inhibits human ADAM17 | P78536 | recombinant ADAM17, EDANS/DABCYL FRET peptide cleavage | inhibition, % at 6.95 µM | 370,000 compounds, 0.83% hits | AID 720648;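 active = inhibition above the mean of compounds lying between control limits plus 3 SD, set per campaign, cut at about 8.5% in these data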;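 note: 0% = DMSO-only wells as the low control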
# AHR act – human AHR activation; P35869; AHR-responsive luciferase reporter cells, luminescence; activation, % at 5 µM; 320,000 compounds, 2.5% hits; in the data active = activation above about 47%;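 note: 0% = vehicle wells and 100% = reference agonist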
# Target sequence (P35869 whole entry, looked up): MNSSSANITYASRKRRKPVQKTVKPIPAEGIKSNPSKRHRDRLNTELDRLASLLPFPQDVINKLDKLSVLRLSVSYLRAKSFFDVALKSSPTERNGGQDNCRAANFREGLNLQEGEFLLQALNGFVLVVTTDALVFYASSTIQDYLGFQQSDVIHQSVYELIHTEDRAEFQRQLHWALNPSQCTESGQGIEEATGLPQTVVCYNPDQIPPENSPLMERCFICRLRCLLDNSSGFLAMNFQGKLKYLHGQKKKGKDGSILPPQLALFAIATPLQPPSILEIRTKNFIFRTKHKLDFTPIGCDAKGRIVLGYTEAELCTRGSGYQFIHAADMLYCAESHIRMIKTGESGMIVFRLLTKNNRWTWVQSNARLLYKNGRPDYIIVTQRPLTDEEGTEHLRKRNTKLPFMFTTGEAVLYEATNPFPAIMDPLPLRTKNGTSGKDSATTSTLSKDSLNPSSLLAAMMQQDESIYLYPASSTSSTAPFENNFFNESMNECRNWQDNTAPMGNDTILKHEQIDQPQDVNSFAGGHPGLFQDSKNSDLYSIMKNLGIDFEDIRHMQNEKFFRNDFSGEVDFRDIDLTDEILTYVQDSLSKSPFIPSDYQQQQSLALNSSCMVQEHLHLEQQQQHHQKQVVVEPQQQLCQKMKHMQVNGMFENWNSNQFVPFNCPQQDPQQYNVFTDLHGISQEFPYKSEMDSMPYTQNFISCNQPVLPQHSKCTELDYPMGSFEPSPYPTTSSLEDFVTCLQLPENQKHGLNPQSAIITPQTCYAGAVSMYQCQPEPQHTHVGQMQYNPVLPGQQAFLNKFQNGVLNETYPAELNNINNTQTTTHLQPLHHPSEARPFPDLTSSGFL
# The depositor's hits bear a star; i = inactive; . = no result shown.
SMILES,rCAG RNA binder,ADAM10 inh,KLK7 zymogen act,GRIN3A LBD mod,ADAM17 inh,AHR act
CCOc1c(OC(C)=O)ccc(/C=C2\N=C(SCC)SC2=O)c1[N+](=O)[O-],24.6,9.7,-0.5,14.2*,4.7,15.5
Cc1ncc(CO)c(/C=N/NC(=O)c2ccc(O)cc2)c1O,0.4,i,-30.0,5.2,-265.0,4.3
COP(=O)(OC)C(Nc1ccc(C)cc1)c1ccc(Br)cc1 (stereo not drawn),-5.8,5.8,0.2,-2.2,0.6,.
COc1ccc(C(=O)Nc2nnc(-c3cccs3)s2)cc1,3.5,7.0,0.5,1.5,-45.5,66.7*
CC(C)NC(=O)C1CCN(c2cncnc2)CC1,4.1,-7.9,-0.1,.,-2.4,.
Cc1nn(-c2ccccc2Cl)c(Cl)c1/C=N/Nc1cccc(C(=O)O)c1,18.8,-1.5,-0.8,10.2*,-0.7,-7.7
Cc1nc(SCC(=O)Nc2nccs2)c(C#N)c(C)c1C,0.2,-110.4,7.6,-0.3,-28.4,64.2*
C=CCN1C(=O)[C@@H](CC(=O)NCc2cccs2)[C@]2(C(=O)OC)CCCCC=C12,6.3,-13.2,-0.6,.,-0.6,.
Fc1ccc(-c2nc3nc4ccccc4nc3n2Cc2ccco2)cc1,2.2,-90.0,0.7,21.5*,-36.9,38.0
Cc1ccc(NC(=O)CCCNC(=O)c2ccc(Cl)cc2)c(O)c1,-3.2,9.3,-0.3,-1.9,-3.9,60.0*
Oc1ccccc1Nc1nc(-c2ccccc2O)nc2ccccc12,28.1,9.4,-1.1,28.4*,2.8,.
CCOc1ccccc1C(=O)NN1CCOCC1,1.1,4.7,-0.6,0.9,1.6,23.7
O=C(Nc1ccc(-c2nc3cc(Cl)ccc3o2)cc1)C1CCCO1 (stereo not drawn),-2.2,-15.8,-0.3,0.1,-4.6,54.9*
Cc1ccc(NC(=O)C2CC3CCC2C3)cc1 (stereo not drawn),.,-10.0,.,.,-5.0,.
O=C1NCCCN1C1OC(CO)C(O)C1O (stereo not drawn),3.1,-2.4,-0.5,.,-5.1,.
COc1cccc(/C=C2/SC(=S)N(CC(=O)NNC(=O)c3ccccc3O)C2=O)c1,16.6,-10.6,0.3,15.5*,-3.5,8.8
Cc1cc(C)c(S(=O)(=O)/N=C2/C=C(Sc3ncn[nH]3)C(=O)c3ccccc32)cc1C,56.0*,1.4,-3.8,-28.1,1.8,43.3
COC(=O)c1ccc2c(C(C)c3ccccc3O)c[nH]c2c1 (stereo not drawn),8.7,-285.3,4.0,.,-90.6,.
Nn1c(SCC(=O)Nc2cccc3ccccc23)nnc1-c1cc(-c2ccccc2)n[nH]1,8.1,-6.0,0.7,.,-0.8,.
O=C(NCCNc1ccc([N+](=O)[O-])cc1)c1ccc(Cl)cc1,1.2,15.1,-0.6,12.8*,2.8,-2.9
COC(=O)[C@H](CC(C)C)N(CCc1cn(Cc2ccc(C)cc2)nn1)S(=O)(=O)c1ccc(F)cc1Br,3.0,13.2,0.2,.,7.5,.
COC(=O)C1=C(C)N(C)C(=NCc2ccc(OC)cc2)NC1c1cccc(C(F)(F)F)c1 (stereo not drawn),9.2,-1.4,0.2,.,2.8,.
O=C(c1ccccc1-c1nc(-c2ccc(F)cc2)no1)N1CCCC1,-2.3,3.7,-0.1,-1.3,-1.1,50.2*
O=C(c1ccccc1)c1cnc(Nc2ccc(Cl)c(Cl)c2)s1,1.4,-6.6,0.4,29.3*,-5.7,0.0
Cc1ccc(C(=O)OCC(=O)c2ccccc2)cc1,-2.7,3.5,-0.2,18.8*,-0.2,-0.6
SMILES,rCAG RNA binder,ADAM10 inh,KLK7 zymogen act,GRIN3A LBD mod,ADAM17 inh,AHR act
C=CCNC(=S)N/N=C/c1ccc(-c2cccc([N+](=O)[O-])c2)o1,9.5,-0.9,0.0,-3.1,0.5,3.9
Cc1cc2n(n1)SC(Nc1cccc3ccccc13)N2 (stereo not drawn),4.9,-54.5,-0.3,1.6,-13.3,53.2*
CS(=O)(=O)c1ccc2sc(NC(=O)c3cc4ccccc4o3)nc2c1,1.0,-3.2,-0.4,11.3*,-2.6,4.5
O=C(C1=C[C@@H]2[C@H]3C(=O)N(c4ccc(Cl)cc4)C(=O)[C@H]3[C@@H](C(=O)c3ccc(Cl)cc3)N2C=C1)c1ccccc1,21.5,-0.5,0.1,7.0,-1.3,49.5*
C=CCN1C(=O)[C@H](CC(=O)NCC2CCCCC2)[C@@]2(C(=O)OCC)CCCC=C12,0.1,2.3,0.8,.,3.6,.
COc1ccc(S(=O)(=O)N2CCOCC2)cc1NC(=O)COc1ccc(C(C)=O)cc1OC,-0.9,-2.3,-0.5,0.6,0.2,.
COc1cc(NC(=O)c2c(OC)cccc2OC)ccc1NC(=O)c1cc2ccccc2o1,9.6,9.1,-110.4,-2.3,1.7,71.8*
